The panel holds about 83,000 compounds, 20% with a hit somewhere; the sample as a whole holds those more often.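 Compound tested at a single concentration for 48 hours in 96-well plates; a percent growth value below 10 was scored as active.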 Values without a mark were called inactive. The source made the active and inactive calls.

This test has as its system SNB-75 CNS. Kind of test: NCI-60 one-dose screen, 48 h (100 = growth as untreated, 0 = no growth, -100 = all killed). The conditions noted are these: 10 µM unless noted.
For `Cc1cc2nc3c4cc(Cl)ccc4n(CC(=O)NCCN(C)C)c3nc2cc1C`, the growth was 64.1%.

Turning to `COc1cc(/C=C/C(=O)c2ccc(C)cc2)ccc1Oc1nc(NCCO)nc(N2CCOCC2)n1`, the growth was 93.7%.

Take `O=C(N/N=C/c1ccc(Cl)s1)c1[nH]c2ccc(Br)cc2c1-c1ccccc1`: the growth is 28.1%.

On to `NS(=O)(=O)c1cccc(Nc2nc(SCC(=O)c3ccc([N+](=O)[O-])cc3)nc3ccccc23)c1`, for which the growth is 45.9%.

For the compound `Nc1c(C(=O)c2ccc(Br)cc2)oc2nc(-c3cnccn3)cc(-c3cccs3)c12`, the growth is 98.3%.

In the case of `O=C(N/N=C/c1ccc([N+](=O)[O-])o1)c1[nH]c2ccc(Br)cc2c1-c1ccccc1`, the growth is 17.7%.

Take `O=C(N/N=C/c1ccc([N+](=O)[O-])s1)c1[nH]c2ccc(Br)cc2c1-c1ccccc1`: the growth is 26.2%.

On to `C#Cc1nc(C2=C(C)C(O)/C(=N/O)C2)cs1` (stereo not drawn), for which the growth was -85.7% (active).

`COc1cc(/C=C/C(=O)c2cc(OC)c(OC)c(OC)c2)ccc1OCc1ccccc1`: the growth is 13%.

Take `CCCC(=O)NC(c1ccc(N(CC)CC)cc1)c1cc(C)c2cccnc2c1O` (stereo not drawn): the growth was 60.4%.

As to `CN1CCc2c(sc3ncnc(N/N=C/c4ccc(Cl)c(Cl)c4)c23)C1`, the growth is 79.5%.

For the compound `O=C(N/N=C/c1ccc[nH]1)c1[nH]c2ccc(Br)cc2c1-c1ccccc1`, the growth is 27.3%.

On to `COC(=O)C1CCCN(S(=O)(=O)/N=C2\NC(=O)NC2=C(Cl)Cl)C1` (stereo not drawn), for which the growth is 125%.

Turning to `C=CCn1c(SCC(=O)c2ccccc2)nnc1-c1c[nH]c2ccccc12`, the growth is 96.4%.

As to `COc1ccc(-n2c(SCC(=O)Nc3ccc(-c4nc5ccccc5[nH]4)cc3)nc3ccccc3c2=O)cc1`, the growth is 62.8%.

With `O=C(Oc1ccc2ccc(=O)oc2c1)c1ccc(Cl)cc1`, the growth is 112%.

As for `COc1ccc(C(=O)/C=C/c2ccc(OCc3ccc(Cl)cc3)c(OC)c2)cc1OC`, the growth was 74.8%.

As to `O=C(N/N=C/c1cccs1)c1[nH]c2ccc(Br)cc2c1-c1ccccc1`, the growth was 31.4%.

Turning to `Cc1cc2nc3c4cc(Cl)ccc4n(CC(=S)NCCN(C)C)c3nc2cc1C`, the growth was -19.1% (active).

Take `COc1ccc([C@@H]2c3[nH]c4ccccc4c3CC3C(=O)N(C4CCN(Cc5c(F)cccc5F)CC4)CC(=O)N32)c(OC)c1` (stereo partly drawn): the growth was 22.3% [5.26 µM].

`Cc1cc(C(NC(=O)CCCCCNc2cccc3c2C(=O)N(C2CCC(=O)NC2=O)C3=O)c2cccnc2)c(O)c2ncccc12` (stereo not drawn): the growth is 8.96% (active).

For `CC(=NNc1ncnc2ccccc12)c1ccc(S(C)(=O)=O)cc1`, the growth was 103%.

Turning to `Nc1nc(N)c2c(n1)NC(c1ccc(C(F)(F)F)cc1)CC(c1ccc(Nc3nc(NCCO)nc(Nc4ccc(Cl)cc4)n3)cc1)=N2` (stereo not drawn), the growth is 35.4%.

On to `COc1ccc(/C=C2\SC(=Nc3cc(C)[nH]n3)NC2=O)cc1`, for which the growth is 95.2%.

Regarding `Cn1ccnc1C(=O)/C=C/c1ccc(NC(=O)Nc2ccc(Cl)cc2)cc1`, the growth was 74.4%.

`COC(=O)C1CN(S(=O)(=O)/N=C2\NC(=O)NC2=C(Cl)Cl)C1`: the growth was 113%.

As to `Nc1nc(N)c2c(n1)NC(c1ccc(F)cc1)CC(c1ccc(Nc3nc(NCCO)nc(Nc4ccc(Cl)cc4)n3)cc1)=N2` (stereo not drawn), the growth is 44.3%.

In the case of `COc1cc(/C=C/C(=O)c2cc(OC)c(OC)c(OC)c2)ccc1OCc1ccc(F)cc1`, the growth was 8.67% (active).

Consider `CC(O)C(NC(=O)C1CCCN1C(=O)CNC(=O)C1CC(=O)NCC(=O)NC(Cc2c[nH]c3ccccc23)C(=O)NC(Cc2ccc(O)cc2)C(=O)NCC(=O)NC(CO)C(=O)NC(CCC(N)=O)C(=O)NC(Cc2c[nH]c3ccccc23)C(=O)N1)C(=O)NCC(=O)NC(CCC(N)=O)C(=O)NC(CCCNC(=N)N)C(=O)NC(CC(=O)O)C(=O)O` (stereo not drawn), for which the growth was 92.4%.

Consider `COc1cc(/C=C/C(=O)c2cc(OC)c(OC)c(OC)c2)ccc1Oc1nc(NCCO)nc(N2CCOCC2)n1`, for which the growth was 15.2%.

For `COc1cc(N=Cc2sc(Nc3nccs3)nc2O)cc(OC)c1OC`, the growth is 73.6%.

For `C#Cc1nc(C2=C(C)C(OC(=O)CCC(=O)O)CC2)cs1` (stereo not drawn), the growth is 98.3%.

`O=C(N/N=C/c1ccc(Br)s1)c1[nH]c2ccc(Br)cc2c1-c1ccccc1`: the growth is 39.5%.

Consider `COc1cc(/C=C/C(=O)c2ccc(Cl)cc2)ccc1Oc1nc(NCCO)nc(N2CCOCC2)n1`, for which the growth was 97.8%.

As for `O=C(N/N=C/c1ccco1)c1[nH]c2ccc(Br)cc2c1-c1ccccc1`, the growth was 31.7%.

Regarding `COC(=O)C(C)NS(=O)(=O)/N=C1\NC(=O)NC1=C(Cl)Cl` (stereo not drawn), the growth was 98.8%.

As for `COc1cc(/C=C/C(=O)c2ccc(F)cc2)ccc1Oc1nc(NCCO)nc(N2CCOCC2)n1`, the growth is 92.2%.

For `O=C(CN1CCOCC1)NNc1ncnc2ccccc12`, the growth was 72.7%.

(Values after PubChem BioAssay (NCI).)
